High-throughput results (PubChem BioAssay)
Only some compounds are listed: those with a hit (about 1.7% of all), similar ones and a draw of the others.
PREPL inh: inhibits the human prolyl oligopeptidase-like enzyme. Q4J6C6. recombinant PREPL, fluorescence polarization activity-based probe. actives 0.68% (n = 320,000). inhibition, % at 5.96 µM; in the data active = inhibition above about 43%;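 also: 0% = enzyme with DMSO and 100% = wells lacking enzyme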
Rin1 Abl inh: blocks binding of human Rin1 to Abl | P00519+Q13671 | TR-FRET Rin1/Abl binding, biochemical | inhibition, % at 7.35 µM | actives 0.4% (n = 360,000); in the data active = inhibition above about 5%, passing the limit was not always enough
LYPLA2 inh: blocks human lysophospholipase 2, a PME1 counter-screen | O95372 | recombinant LYPLA2, FP-Rh probe fluorescence polarization | inhibition, % at 5.9 µM | actives 0.38% (n = 320,000) | AID 2177;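 active = inhibition above the screen-wide mean plus 3 SD, limit set per campaign, cut at about 26% in these data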;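 also: 0% = LYPLA2 with DMSO and 100% = wells lacking LYPLA2 enzyme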
Target sequence (O95372 whole entry, looked up): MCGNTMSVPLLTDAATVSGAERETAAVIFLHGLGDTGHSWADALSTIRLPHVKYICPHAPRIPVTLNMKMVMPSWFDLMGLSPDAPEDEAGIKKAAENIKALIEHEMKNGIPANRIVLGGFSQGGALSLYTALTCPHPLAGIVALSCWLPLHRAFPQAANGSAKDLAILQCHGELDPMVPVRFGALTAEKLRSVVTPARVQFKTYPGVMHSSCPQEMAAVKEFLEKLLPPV
p97 ATPase inh: blocks human p97 ATPase activity. P55072. recombinant p97 ATPase, Kinase-Glo ATP luminescence, 3 h. inhibition, % at 8 µM. actives 0.42% (n = 220,000). AID 1481; in the data active = inhibition above about 15%;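 also: 0% = DMSO vehicle and 100% = wells lacking enzyme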
Hck-Nef inh: inhibitors of human Hck kinase activated by Nef; inhibition, % at 20 µM; P08631; Recombinant Hck-YEEI plus Nef, Z-Lyte FRET kinase assay; actives 0.68% (n = 220,000);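 active = Hck-Nef kinase inhibition above about 50%, limit read from the data; inactive = inhibition below that limit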;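 also: 0% = DMSO with Hck plus Nef and 100% = Hck alone without Nef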
LYPLA1 inh: blocks human lysophospholipase 1, a PME1 counter-screen; inhibition, % at 5.9 µM; recombinant LYPLA1, FP-Rh probe fluorescence polarization; actives 0.16% (n = 320,000);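 active = inhibition above the mean of all tested compounds plus 3 SD, set per campaign, cut at about 14% in these data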;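 also: inhibitors block serine hydrolase probe labeling of LYPLA1 so polarization falls; 0% = enzyme with DMSO and 100% = wells lacking LYPLA1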
Target sequence (O75608 whole entry, looked up): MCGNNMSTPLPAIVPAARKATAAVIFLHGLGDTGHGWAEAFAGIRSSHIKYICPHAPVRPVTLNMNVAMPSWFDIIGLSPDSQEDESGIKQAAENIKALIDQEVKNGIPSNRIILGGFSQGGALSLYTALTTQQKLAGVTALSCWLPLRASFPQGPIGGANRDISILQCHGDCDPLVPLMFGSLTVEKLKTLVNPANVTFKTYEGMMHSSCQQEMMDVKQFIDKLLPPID
p97 confirm: confirmation of human p97 ATPase inhibitors. shares compounds with p97 ATPase inh. recombinant p97 ATPase, Kinase-Glo ATP luminescence. inhibition, % at 8 µM. actives 44% (n = 760). AID 1517;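 active = percent inhibition of p97 ATPase above a set limit, the primary screen's mean plus 3 SD, cut at about 15% in these data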;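 also: 0% = DMSO wells and 100% = wells lacking p97 protein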
Starred values were filed as active, the others as inactive; / = not tested or not shown.

SMILES	PREPL inh	Rin1 Abl inh	LYPLA2 inh	p97 ATPase inh	Hck-Nef inh	LYPLA1 inh	p97 confirm
Cc1ccc(S(=O)(=O)N2C[C@H]3[C@H]4C(=O)N(Cc5ccccc5)C(=O)[C@H]4CC(=O)[C@H]3[C@@H]2c2cccc3ccccc23)cc1	/	3	/	/	/	/	/
C(=N\Nc1nc2ccccc2[nH]1)/c1cccc2nccnc12	21	0	-1	3	21	6	/
O=C(c1cccc(S(=O)(=O)Nc2ccccc2Cl)c1)N1CCN(c2ccccc2O)CC1	6	3	-2	/	/	1	/
C=CCn1c(SCC(=O)Nc2cc(C)on2)nc2sc3c(c2c1=O)CCCC3	15	0	6	3	9	0	/
CCN1C(=O)c2ccc(-c3nc4ccccc4c(=O)o3)cc2C1=O	3	-2	4	24*	11	-2	6
NCCSc1c(-c2ccccc2)[nH]c2ccccc12	35	0	-5	6	11	-5	/
Oc1ccc(N=Cc2ccc(O)c(O)c2)cc1	17	9	14	21*	3	-3	13
Cc1ccc(NC(=O)COC(=O)CCc2c(C)nc3ncnn3c2C)cc1C	22	-2	/	/	/	/	/
Cc1cccc(C)c1NC(=O)CNC(=O)c1ccc(N2CCCC2=O)cc1	15	0	3	/	/	2	/
Cc1ccc(Cn2cccc(-c3nc4ccccc4s3)c2=O)cc1	-20	4	6	-8	123*	-1	/
CCC(C)Nc1nc(N)c([N+](=O)[O-])c(Nc2ccccc2OC)n1 (stereo not given)	12	1	-11	3	22	-6	/
COc1ccc(N2C(=O)CC(N3CCN(c4ccc(C(=O)c5cccnc5)cc4)CC3)C2=O)cc1 (stereo not given)	11	-2	23	1	3	6	/
CN(C(=O)COC(=O)CNC(=O)c1sc2ccccc2c1Cl)C1CCS(=O)(=O)C1 (stereo not given)	21	-3	/	/	/	/	/
Nc1c(-c2ccccc2)c(CSc2nc3ccccc3[nH]2)nn1-c1cccc(C(=O)O)c1	7	-3	-3	16*	15	2	7
C=CC(=O)N=c1sc2ccccc2n1-c1ccccc1	10	-3	0	18*	26	-1	17*
C[C@H](NC(=O)c1[nH]cnc1C(=O)N[C@@H](C)CO)c1ccccc1	/	-4	/	/	/	/	/
Cc1ccc(CCN2CC(C(=O)NCCCN3CCCCCC3)CC2=O)cc1 (stereo not given)	26	2	5	21*	-1	2	5
O=c1[nH]c(/C(Cl)=C/c2c(F)cccc2Cl)nc2cc(Cl)ccc12	-5	3	1	28*	5	-2	35*
N#CC1=C(N)NC(=S)C(C(N)=O)C1c1ccccc1F (stereo not given)	-9	1	-2	16*	-28	0	6
Cc1nc2sc(C(c3ccco3)N3CCN(c4ccccc4F)CC3)c(O)n2n1 (stereo not given)	10	0	-2	1	-1	-1	/
COc1ccc(N2C(=O)C3C(c4ccc(OC)cc4O)NC(Cc4ccccc4)(C(=O)O)C3C2=O)cc1 (stereo not given)	4	1	6	18*	13	-1	7
COc1cccc(CC(=S)N2CCOCC2)c1	-17	0	1	16*	4	-6	8
COC(=O)CCCCC1SCC(NC(=O)c2ccccc2)C1=O (stereo not given)	-2	2	0	17*	14	-3	4
CCn1cnc2sc(C(=O)Nc3ccccc3OC)c(C)c2c1=O	7	-3	0	3	23	1	/
N#C/C(=C/c1ccc(-c2ccc(C(=O)O)c(Cl)c2)o1)C(=O)NCC1CCCO1 (stereo not given)	-4	1	4	27*	7	-2	37*
SMILES	PREPL inh	Rin1 Abl inh	LYPLA2 inh	p97 ATPase inh	Hck-Nef inh	LYPLA1 inh	p97 confirm
O=C(Nc1nccs1)C1CCCN1/C=C/C(=O)C(F)(F)F (stereo not given)	12	3	-4	/	/	-5	/
CN1Cc2c(N3CCOCC3)nc3sc(C(=O)c4ccc(Br)cc4)c(N)c3c2CC1(C)C	68*	-3	2	-2	-4	4	/
CCOc1ccc(C(=O)NC(=S)Nc2ccccc2OC)cc1[N+](=O)[O-]	3	-1	5	7	4	5	/
CC1(C)C(=O)Nc2ccccc2N1C(=O)COC(=O)/C=C/c1ccc(OC(F)F)cc1	7	-2	-3	/	/	0	/
Nc1cc2nn(-c3ccccc3)nc2cc1Cl	/	-3	/	19*	34	/	9
Nn1cnnc1N/N=C\c1ccc(-c2ccccc2[N+](=O)[O-])o1	/	-4	/	27*	3	/	7
COC(=O)[C@@]12CCCCN1[C@H](c1ccc(-c3ccccc3)c(OC)c1)[C@H]1C(=O)N(C)C(=O)[C@H]12	6	3	/	/	/	/	/
O=c1ccc(-c2ccccc2)nn1Cc1ccc(Cl)cc1	-49	-2	38*	/	/	-3	/
Cc1ccc(CN2CCN(Cc3cnc(C)s3)CC2CCO)o1 (stereo not given)	1	5	2	0	6	-1	/
COc1ccc(-c2nnc(SCC(=O)c3ccc(C)o3)o2)cc1	/	2	/	0	-1	/	/
Cc1[nH][nH]c(=O)c1C(c1c(C)[nH][nH]c1=O)c1cn(Cc2ccccc2Cl)c2ccccc12	/	6	/	20*	-4	/	20*
O=C(CNC(=O)c1ccc(F)cc1)N/N=C/c1ccc(O)c([N+](=O)[O-])c1	1	-7	8	22*	1	0	5
CN(C(=O)c1ccc(NC(=O)Cc2ccc(NC(=O)C3CCCN(C(=O)C4CCC4)C3)cc2)cc1)C1CCCC1 (stereo not given)	/	0	/	/	/	/	/
CCN1CCN(c2cc(C)c3cc(NC(=O)c4ccc(OC)c(OC)c4)ccc3n2)CC1	19	-2	1	-8	1	1	/
CCOC(=O)C(C)Oc1cccc2c(=O)n(CC(=O)Nc3ccc4c(c3)OCCO4)ccc12 (stereo not given)	-3	-2	0	35*	0	0	8
COc1cc(C(=O)N2CCN(C(=O)c3ccccc3)CC2)cc(OC)c1OC	-2	0	-5	0	1	0	/
O=c1cc2oc3cc(O)c(O)cc3c(-c3ccccc3O)c-2cc1O	/	67*	/	29*	27	/	36*
CC(=O)c1c(C)[nH]c(C(=O)CN2C(=O)NC3(CCCCC3)C2=O)c1C	/	1	/	/	/	/	/
NS(=O)(=O)c1ccc(NC(=S)Nc2ccc(S(=O)(=O)Nc3nccs3)cc2)cc1	/	1	/	/	/	/	/
c1ccc(-c2nc3cccnc3nc2-c2ccccc2)cc1	1	-7	0	/	/	-1	/
CCCc1cc(=O)[nH]c(SCC(=O)Nc2ccc3c(c2)CCC3)n1	-3	0	0	15*	9	1	4
